Screens deposited in PubChem BioAssay by National Center for Advancing Translational Sciences (NCATS).
Most compounds without a hit are left out; they make up all but 2.9% or so of the library.
POLB inh: DNA polymerase beta (human) inhibition. Pol beta primer extension/strand displacement, fluorescence kinetic. Potency, µM (highest dose often 114 µM), without a hit: at the top dose activity change, negative = inhibition, usual class: inhibitors. 340,000 tested, 1.3% active. P06746; also: potency is read from the fitted curve at half-maximal effect; % is scaled to controls: 0 for no effect and ±100 for the full control effect
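Kinetic readout of DNA synthesis with strand displacement by Pol beta. Compound and 10 nM enzyme sit 15 min at room temperature; 50 nM substrate starts the reaction, read immediately and at 10 min.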
12-LOX inh: blocks human arachidonate 12S-lipoxygenase; AID 1671190; Potency, µM (doses to about 108 µM), inactives show at the highest dose activity change, negative = inhibition, actives largely listed as inhibitors; 580,000 tested, 1.1% active; purified 12hLO, xylenol orange hydroperoxide absorbance; also: potency is read from the fitted curve at half-maximal effect; % is scaled to controls: 0 for no effect and ±100 for the full control effect
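Hydroperoxide product was detected by ferrous iron/xylenol orange as the 573 to 405 nm absorbance ratio. Arachidonic acid at 40 uM (final) was turned over for 30 min at room temperature by 150 nM human 12hLO, pH 7.0 Hepes buffer, after 15 min compound preincubation.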
PI5P4K alpha inh: blocks human PI5P4K alpha kinase activity | PI5P4Kalpha enzyme, ADP-Glo luminescence, 60 min; stronger effect = lower value | AID 652105 | 330,000 tested, 1.2% active | max response, % | P48426; active = max response of -50% or lower; inconclusive = between -30% and -50%; inactive = -30% or higher; also: value at the top dose of about 77 µM; % is scaled to controls: 0 for no effect and ±100 for the full control effect
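Human PI5P4Kalpha with substrate in 0.038 M HEPES pH 7.4, 0.28 mM EGTA, 0.1% CHAPS, 5% DMSO; reaction started with 5 microM ATP (final), 60 min at room temperature. ADP formed read by ADP-Glo luminescence.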
Pol eta inh-1: DNA polymerase eta (human) inhibition | recombinant Pol eta, fluorescent DNA replication assay | 390,000 tested, 1.2% active | Potency, µM (titrated, usually from 114 µM), without a hit: at the highest dose activity change, negative = inhibition, usual class: inhibitors | AID 588591; also: potency is read from the fitted curve at half-maximal effect; % is scaled to controls: 0 for no effect and ±100 for the full control effect
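Pol eta (10 nM) was preincubated with compounds for 15 min at room temperature, after which fluorescent replication substrate (50 nM final) was added to start the reaction. Fluorescence was read kinetically at 0 and 10 min.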
Pol kappa inh-1: inhibitors of human DNA polymerase kappa; purified Pol kappa, fluorescent DNA synthesis assay, 10 min; 400,000 tested, 0.53% active; AID 588579; Q9UBT6; Potency, µM (doses to about 107 µM), for the others: at the top dose activity, negative = inhibition, actives largely listed as inhibitors; also: potency is read from the fitted curve at half-maximal effect; % is scaled to controls: 0 for no effect and ±100 for the full control effect
Target sequence (Q9UBT6 whole entry, looked up): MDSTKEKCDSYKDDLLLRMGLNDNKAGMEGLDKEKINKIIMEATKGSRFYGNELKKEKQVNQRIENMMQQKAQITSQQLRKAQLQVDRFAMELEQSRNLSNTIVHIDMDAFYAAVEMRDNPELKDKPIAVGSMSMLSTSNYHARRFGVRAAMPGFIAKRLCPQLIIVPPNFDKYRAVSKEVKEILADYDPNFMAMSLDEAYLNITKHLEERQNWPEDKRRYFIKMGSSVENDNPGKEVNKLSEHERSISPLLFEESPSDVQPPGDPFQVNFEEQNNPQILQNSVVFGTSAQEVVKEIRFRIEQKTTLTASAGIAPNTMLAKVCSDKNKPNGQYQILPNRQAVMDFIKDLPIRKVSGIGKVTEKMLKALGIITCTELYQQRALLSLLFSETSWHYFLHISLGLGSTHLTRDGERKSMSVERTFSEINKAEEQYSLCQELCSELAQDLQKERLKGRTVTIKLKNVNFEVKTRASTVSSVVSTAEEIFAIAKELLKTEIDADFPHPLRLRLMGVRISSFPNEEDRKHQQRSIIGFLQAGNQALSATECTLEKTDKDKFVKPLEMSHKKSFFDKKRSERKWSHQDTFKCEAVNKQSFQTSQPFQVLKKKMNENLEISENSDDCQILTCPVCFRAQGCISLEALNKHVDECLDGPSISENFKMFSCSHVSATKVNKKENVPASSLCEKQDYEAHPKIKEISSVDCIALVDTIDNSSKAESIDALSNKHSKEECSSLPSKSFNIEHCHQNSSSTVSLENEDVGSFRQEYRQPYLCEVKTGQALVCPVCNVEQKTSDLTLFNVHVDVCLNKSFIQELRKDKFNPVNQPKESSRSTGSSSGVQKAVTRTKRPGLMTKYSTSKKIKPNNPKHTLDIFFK
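Kinetic fluorescence screen: compound preincubated 15 min RT with 10 nM enzyme; 50 nM substrate (final) initiates; reads at 0/10 min.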
POLI inh: inhibitors of human DNA polymerase iota; Q9UNA4; Pol iota fluorescent replication assay, 10 min; Potency, µM (titrated, usually from 115 µM), without a hit: at the top dose activity, negative = inhibition, actives largely listed as inhibitors; 390,000 tested, 1% active; AID 588590; also: potency is read from the fitted curve at half-maximal effect
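Fluorescent replication assay read twice, at 0 min and 10 min after adding 50 nM (final) substrate. Enzyme (10 nM) and compounds were first incubated 15 min at room temperature; enzyme-free buffer wells were negative controls.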
Pol kappa inh-2: Pol kappa (human) inhibition, cherry-pick confirmation; shares compounds with Pol eta inh-1; purified Pol-kappa, fluorescent strand-displacement substrate; Potency, µM, hits mostly inhibitors; 920 tested, 76% active; also: potency is read from the fitted curve at half-maximal effect
Pol eta inh-2: confirmation of human DNA polymerase eta inhibitors; shares compounds with Pol eta inh-1; Pol eta primer extension, TAMRA/BHQ fluorescence, 10 min; Potency, µM, usual class: inhibitors; 2,600 tested, 64% active; AID 720502; also: potency is read from the fitted curve at half-maximal effect
An asterisk follows results filed as active; u = inconclusive; x = not tested or not shown; ! = not active in a repeat; [ ] = another dose, or the depositor's remark. Unless noted, calls follow the shape of the dose curve; as a rule, active = well fitted inhibition curve with a large enough effect; inconclusive = small, poorly fitted or top-dose-only effect, or another doubt; inactive = no such curve, though single readings can be large or run the other way.

SMILES	POLB inh	12-LOX inh	PI5P4K alpha inh	Pol eta inh-1	Pol kappa inh-1	POLI inh	Pol eta inh-2	others
CSc1ccc(/C=C2/C(=N)N3N=C(CC(=O)N4CCCC4)SC3=NC2=O)cc1	7.0%	u	-5.6	39.8µM*	u	79.4µM*	u
O=C(N/C=C/c1ccco1)OCc1ccccc1	u	39.8µM*	-24.4	u	-43.1%	u	u
O=C(OCc1cc(=O)n2ccsc2n1)c1ccccc1NCCO	x	-26.6%	u	22.4µM*	u	20µM*	u
CC(/C=C/c1ccco1)=N\NC(=O)c1cc(Cl)ccc1O	u	u	-80.1*	22.4µM*	79.4µM*	39.8µM*	u
Cc1ccc(O)c(N=Cc2cc(Cc3ccccc3)cc([N+](=O)[O-])c2O)c1	5.62µM*	u	-63.9*	79.4µM*	u	u	x	Pol kappa inh-2=67*
O=C(N[C@H]1CCN2C(=O)c3cc(-c4cccs4)ccc3NC(=O)[C@H]12)C1CCCC1	x	-1.8%[176 µM]	x	x	x	x	x
O=C(CCN1C(=O)/C(=C\C=C\c2ccccc2)SC1=S)Nc1ccccc1C(=O)O	38.0%	u	u	25.1µM*	u	u	u
CC(=O)Oc1ccc2c(=O)c(Oc3ccccc3)coc2c1OC(C)=O	10µM*	u	-27.4	6.31µM*	14.1µM*	12.6µM*	u
Cc1csc(N=Cc2ccc([N+](=O)[O-])o2)n1	x	-23.8%	-81.6*	17.8µM*	x	x	u
COc1ccc(NC(=O)c2c[nH]n3c(=O)cc(C4CCN(C(=O)OC(C)(C)C)CC4)nc23)cc1Cl	-2.7%	39.8µM*	2.0	89.1µM*	-6.7%	23.0%	84.9*	Pol kappa inh-2=75.2*
Cc1cc(C(=O)NCc2cc(C(=O)O)co2)co1	-7.0%	-14.0%	-1.4	20µM*	79.4µM*	u	30.1*	Pol kappa inh-2=16.8*
Cc1[nH]n(-c2ccccc2)c(=O)c1C=NCCc1ccccc1	2.2%	-3.2%	2.3	5.2%	-9.4%	-17.8%	x
O=C(O)c1[nH]c2ccccc2c1C(c1c(F)cccc1Cl)c1c(C(=O)O)[nH]c2ccccc12	-29.4%	0.0%	-4.8	-2.9%	-27.1%	1.9%	x
CC1CC(NC(=O)CCC2CCCCC2)CC(C)(C)C1 (centres undefined)	x	-18.7%	x	x	x	x	x
O=C(NC1CCCC1)c1cccc2ccccc12	x	-3.0%	x	x	x	x	x
COc1ccc(C(=O)c2ccccc2)c(O)c1	2.5%	u	4.3	-8.7%	u	-0.4%	x
COCc1ccccc1C(=O)NCC(O)c1ccccc1C(F)(F)F (centres undefined)	x	51.9%	x	x	x	x	x
CCOc1ccc(Nc2nc(Cc3nnc(SCC(=O)O)o3)cs2)cc1	79.4µM*	-17.2%	x	50.1µM*	u	u	u
CC1(C)Cc2sc3c(=O)n(Cc4ccccc4F)cnc3c2CO1	x	0.7%	x	x	x	x	x
O=c1c(C(c2c(O)nc3n(c2=O)CCS3)c2cccc3ccccc23)c(O)nc2n1CCS2	u	31.6µM*	-76.4*	22.4µM*	39.8µM*	u	u
Fc1ccc(NC(=S)NCCc2ccccn2)cc1Cl	x	-13.2%	x	x	x	x	x
CCCCC/C=C\C/C=C\CCCCCCCC(=O)O	x	-12.6%[12.5 µM]	x	x	u	x	x
O=[N+]([O-])c1ccc2c(c1)N([O-])C1(CCCCC1)[N+]2=O	-1.7%	u	-50.8*	22.4µM*	u	11.2µM*	84.9*
CN(c1cc(=O)c2ccnc(-c3cccc(C(F)(F)F)c3)c2o1)C1CCOCC1	x	-14.3%[176 µM]	x	x	x	x	x
O=C(NCc1ccc(F)cc1)c1ccc(CS(=O)(=O)c2ccc(Cl)cc2)o1	u	u	x	-10.8%	1.0%[60.1 µM]	-1.2%	x
SMILES	POLB inh	12-LOX inh	PI5P4K alpha inh	Pol eta inh-1	Pol kappa inh-1	POLI inh	Pol eta inh-2	others
CCN(CC)c1ccc(/C=C2\C(=O)c3ccc(C(=O)O)cc3C2=O)cc1	39.8µM*	7.2%	-70.1*	7.94µM*	u	u	26.9*
O=C(N/N=C/c1ccccc1)c1n[nH]c2c1CCCC2	-29.3%	0.6%	5.9	1.0%	-8.0%	86.7%	x
CCCc1cc(=O)oc2c(C)c(OC(C)C(=O)NCc3cccnc3)ccc12 (centres undefined)	x	-48.5%	x	x	x	x	x
O=C(CN1CCOCC1)NN=Cc1ccc([N+](=O)[O-])o1	x	1.2%	-2.8	x	x	x	x
CCC(CC)NC(=O)C1CCN(C2=NS(=O)(=O)c3ccccc32)CC1	x	-3.6%	x	x	x	x	x
Cc1occc1-c1nnc(SCC(=O)NCc2ccco2)n1CC(C)C	u	u	-12.9	25.1µM*	u	-23.2%	u
COc1ccccc1Nc1nc(-c2cccc(N3C(=O)c4ccccc4C3=O)c2)cs1	22.7%	-14.5%	5.1	-20.0%	0.6%	-8.7%	x
Cc1nc(SCC(=O)O)c(C#N)c2c1CCCC2	8.91µM*	u	u	7.94µM*	u	25.1µM*	23.9*
O=C(COc1ccccc1)N(Cc1ccc(-c2cccc(Cl)c2)o1)C1CCS(=O)(=O)C1 (centres undefined)	x	-17.6%	x	x	x	x	x
Cc1ccc(C)c(NC(=O)CCNS(=O)(=O)c2ccc3[nH]c(=O)oc3c2)c1	11.2µM*	23.2%	0.8	22.4µM*	3.5%	-17.4%	u
COc1ccc(C2C(C(=O)Nc3ccc(C)cc3)=C(C)Nc3nc4ccccc4n32)cc1OC (centres undefined)	x	-27.5%	x	x	x	x	x
CCCCCCCCC(=O)Nc1c(C)cccc1CC	x	-2.1%	x	x	x	x	x
O=C1c2ccccc2C(=O)c2c(O)c(O)cc(O)c21	x	31.6µM*!	-105.9*	31.6µM*	50.1µM*	79.4µM*	42.6*	Pol kappa inh-2=75.2*
C=C1C(=O)OC2C1CCC(C)C1C=CC(=O)C12C (centres undefined)	x	-27.3%	-8.2	14.1µM*	-38.6%	44.7µM*	u
CCN(Cc1ccncc1)C(=O)C(C)C	x	-11.0%	x	x	x	x	x
Clc1cccc(CSc2nnc(-c3cccnc3)n2Cc2ccco2)c1	-0.6%	-27.9%	x	-4.9%	-18.6%	9.7%	x
CCCn1nc(C(=O)Nc2ccc(OC)cc2)c2ccccc2c1=O	x	0.6%	x	x	x	x	x
NC(=O)N/N=C/c1ccc(-c2ccc(S(=O)(=O)Nc3ncccn3)cc2)o1	x	-3.8%	-12.1	35.5µM*	u	u	67.5*	Pol kappa inh-2=37.7*
